Here are results for six compounds from PubChem BioAssay (Tox21).

Values without a mark were called inactive. Results filed as inconclusive are left out. Active and inactive are the calls of the source. Unless noted, calls follow the shape of the dose curve; as a rule, active = well fitted curve in the direction sought with a large enough effect in the repeat runs; inconclusive = weak or mixed curves; inactive = no such curve, though single readings can be large; an effect the other way counts as inactive or inconclusive.

The nature of experiment [1]: qHTS assay for small molecule agonists of the p53 signaling pathway (AID 651631; calls by dose curve; also: nearly all actives have a fitted effect of over 15% in size; also: potency is read from the fitted curve at half-maximal effect). An outline of the steps: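 Fluorescence intensity from cleaved LiveBLAzer B/G substrate (2 h, room temperature) served as the signal. Beforehand, HCT-116 reporter cells bearing p53 response elements were treated 16 h at 37 °C with DMSO-dissolved compounds.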
Experiment [2] in a line: qHTS assay for small molecules that induce genotoxicity in human embryonic kidney cells expressing luciferase-tagged ATAD5 (AID 651632). Also: nearly all actives have a fitted effect of over 15% in size. An outline of the steps:
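Test compounds were delivered by pin tool onto HEK293T reporter cells (2,000/well) expressing ATAD5 fused to luciferase. After 16 hr at 37C, 5% CO2, Amplite was added for 30 min at room temperature and luminescence was measured.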
Background: Quantitative high-throughput screening tests each substance at several concentrations.

Experiment [3] can be described thus: qHTS assay for small molecule agonists of the p53 signaling pathway - cell viability (AID 651633; calls by dose curve; also: nearly all actives have a fitted effect of over 30% in size; also: potency is read from the fitted curve at half-maximal effect). An outline of the steps:
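Viability counter-read: CellTiter-Glo luminescence (30 min, room temperature) in the same p53RE-bla plates. These plates had been exposed to compounds for 16 h at 37 C.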

The nature of experiment [4]: qHTS assay for small molecules that induce genotoxicity in human embryonic kidney cells expressing luciferase-tagged ATAD5 - cell viability (AID 651634; calls by dose curve; also: nearly all actives have a fitted effect of over 25% in size). Summed up:
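Quantitative high-throughput format. HEK293T cells expressing ATAD5 fused to luciferase were plated at 2,000 cells/well and treated 15.5 hr with compound versus DMSO. Viability was determined by fluorescent live-cell protease substrate, 30 min at 37C.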

Experiment [5] in a line: qHTS assay for small molecule disruptors of the mitochondrial membrane potential - cell viability (AID 720634; calls by dose curve;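 also: human HepG2 liver cancer cells; series mostly up to about 83 µM; nearly all actives have a fitted effect of over 20% in size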). An outline of the steps:
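Same-well counter-screen: following the MMP dye addition, CellTiter-Glo was added to 1 hr compound-treated HepG2 cells and luminescence read after 30 min at room temperature.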

Experiment [6] in a line: qHTS assay to test for compound auto fluorescence at 590 nm (red) in HepG2 cells (AID 720674). An outline of the steps:
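1 hr compound incubation on HepG2 cells, 37 C, 5% CO2; plate read ex 540 nm / em 590 nm; intensities reported as Rose Bengal sodium equivalents.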

A short description of experiment [7]: qHTS assay to test for compound auto fluorescence at 535 nm (green) in HepG2 cells (AID 720675).
The nature of experiment [8]: qHTS assay to test for compound auto fluorescence at 460 nm (blue) in HEK293 cells (AID 720678). Summed up:
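HEK293 cells (2,000 per well, medium with 10% dialyzed FBS) attached for 4-5 hr at 37C, then received compound and stood overnight at 37C, 5% CO2. Blue fluorescence was read at Ex/Em 405/460 nm and expressed relative to triamterene.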

The nature of experiment [9]: qHTS assay to test for compound auto fluorescence at 590 nm (red) in HEK293 cells (AID 720679). Summed up: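 HEK293 cells (2,000/well, medium with 10% dialyzed FBS) attached for 4-5 hr at 37C, received 23 nL compound and were incubated overnight at 37C, 5% CO2. Red fluorescence was then read at 540/590nm Ex/Em, referenced to Rose Bengal sodium.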
A short description of experiment [10]: qHTS assay to test for compound auto fluorescence at 535 nm (green) in HEK293 cells (AID 720680).
A short description of experiment [11]: qHTS assay to test for compound auto fluorescence at 460 nm (blue) in HEK293 cell free culture (AID 720681). An outline of the steps: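 Blue fluorescence (Ex 405/Em 460 nm, triamterene-equivalent) was read immediately after pin transfer of compound or DMSO into medium (DMEM, 10% FBS) without cells.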
A short description of experiment [12]: qHTS assay to test for compound auto fluorescence at 535 nm (green) in HEK293 cell free culture (AID 720682). An outline of the steps:
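Intrinsic compound fluorescence is measured in culture medium containing 10% FBS, with excitation at 485 nm and detection at 535 nm, referenced to fluorescein.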

Experiment [13] is described as follows: qHTS assay to test for compound auto fluorescence at 590 nm (red) in HEK293 cell free culture (AID 720683). Summed up: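 Red-channel autofluorescence of compounds in culture medium (DMEM, 10% FBS), no cells, measured at 540/590 nm. Rose Bengal sodium is the reference fluorophore for equivalence.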
The nature of experiment [14]: qHTS assay to test for compound auto fluorescence at 590 nm (red) in HepG2 cell free culture (AID 720684). An outline of the steps:
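Cell-free; medium MEM + 10% FBS; compound or DMSO added by pintool; read Ex 540/Em 590 nm; Rose Bengal sodium as red reference fluorophore.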

Experiment [15] in a line: qHTS assay to test for compound auto fluorescence at 460 nm (blue) in HepG2 cell free culture (AID 720685). An outline of the steps: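 Cell-free plates of MEM plus 10% FBS received 23 nL compound or DMSO vehicle; blue-channel (405/460 nm) intensity scored against triamterene as reference fluorophore.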
Experiment [16] in a line: qHTS assay to test for compound auto fluorescence at 535 nm (green) in HepG2 cell free culture (AID 720686).
Experiment [17] in a line: qHTS assay to test for compound auto fluorescence at 460 nm (blue) in HepG2 cells (AID 720687). An outline of the steps: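 Blue-channel autofluorescence (Ex/Em 405/460 nm, triamterene-equivalent) was measured after 1 hr compound exposure at 37 C, 5% CO2. Cells were HepG2, plated overnight at 37 C in MEM plus 10% FBS.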
Experiment [18] has as its target Glucocorticoid receptor (Homo sapiens) (UniProt P04150). In words: qHTS assay to identify small molecule agonists of the glucocorticoid receptor (GR) signaling pathway (AID 720691; active = well fitted activation curve with a large enough effect in the signal ratio in the repeat runs, not every such curve was filed as active; the % refers to the signal ratio). Summed up:
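A HeLa cervical cancer line expressing GR and a glucocorticoid response element-driven beta-lactamase gene is treated with compounds for 18 h; LiveBLAzer B/G FRET substrate is then applied and fluorescence read.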

The target is the same in experiment [19]. The experiment in a line: qHTS assay to identify small molecule antagonists of the glucocorticoid receptor (GR) signaling pathway (AID 720692; active = well fitted inhibition curve with a large enough effect in the signal ratio in the repeat runs, not every such curve was filed as active; the % refers to the signal ratio). An outline of the steps:
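GRE-bla HeLa line, dex-stimulated (5 nM final). Compound exposure 18 h, 37 C. Beta-lactamase FRET read after 2 h RT substrate.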

Experiment [20] can be described thus: qHTS assay for small molecule disruptors of the mitochondrial membrane potential (AID 720635). Summed up:
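Mitochondrial membrane potential tracked with Mito-MPS dye, red aggregates (ex 540/em 590 nm) against green monomers (ex 490/em 535 nm). Compound treatment 1 hr at 37C, dye 30 min in HepG2.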
% is scaled to controls: 0 for no effect and ±100 for the full control effect.

Sequence of Glucocorticoid receptor (Homo sapiens) (P04150 whole entry, looked up): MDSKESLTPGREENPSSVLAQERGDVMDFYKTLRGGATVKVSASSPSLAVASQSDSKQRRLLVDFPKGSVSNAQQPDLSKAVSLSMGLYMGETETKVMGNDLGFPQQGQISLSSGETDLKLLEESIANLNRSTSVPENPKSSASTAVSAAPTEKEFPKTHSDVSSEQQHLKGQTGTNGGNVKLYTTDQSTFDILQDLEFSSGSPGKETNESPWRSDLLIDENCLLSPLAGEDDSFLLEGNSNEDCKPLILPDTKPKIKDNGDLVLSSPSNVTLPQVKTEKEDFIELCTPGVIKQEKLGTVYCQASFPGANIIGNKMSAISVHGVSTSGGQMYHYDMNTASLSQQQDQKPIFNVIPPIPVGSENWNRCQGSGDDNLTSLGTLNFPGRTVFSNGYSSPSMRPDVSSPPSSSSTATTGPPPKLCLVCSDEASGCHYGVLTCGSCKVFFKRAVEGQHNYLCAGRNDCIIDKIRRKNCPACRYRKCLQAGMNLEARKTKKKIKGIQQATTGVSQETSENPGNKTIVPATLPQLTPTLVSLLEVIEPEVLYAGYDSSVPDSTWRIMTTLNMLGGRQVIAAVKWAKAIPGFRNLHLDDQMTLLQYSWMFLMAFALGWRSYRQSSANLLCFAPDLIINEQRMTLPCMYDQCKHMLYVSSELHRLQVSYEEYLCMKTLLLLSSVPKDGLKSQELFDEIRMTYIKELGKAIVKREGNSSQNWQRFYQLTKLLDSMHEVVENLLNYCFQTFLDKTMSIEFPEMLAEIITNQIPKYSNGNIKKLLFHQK

Turning to `NC(=O)c1cccc([N+](=O)[O-])c1`, the Potency result in [1], in [2], in [3], in [4], in experiment [5] and in experiment [6] was “inactive” in each case. Further, the Potency result in [7], in experiment [8], in experiment [9], in experiment [10], in experiment [11] and in experiment [12] was “inactive” in each case. Moreover, the Potency result in experiment [13], in [14], in [15], in [16], in experiment [17] and in experiment [18] was “inactive” throughout. The Potency result in [19] was “inactive”.
Consider `O=c1[nH]c(=O)n([C@H]2C[C@H](O)[C@@H](CO)O2)cc1F`, for which the Potency in [1] was 944 nM (active); in experiment [3] it was 211 nM (active). Besides, the Potency entry in experiment [2], in experiment [4], in experiment [5], in [20], in [6] and in experiment [7] was “inactive” throughout. The Potency entry in experiment [8], in experiment [9], in experiment [10], in experiment [11], in experiment [12] and in experiment [13] was “inactive” in each case. The Potency entry in [14], in experiment [15], in experiment [16], in [17] and in [19] was “inactive” throughout.
As for `O=C(O)[C@H](O)[C@@H](O)[C@H](O[C@@H]1O[C@H](CO)[C@H](O)[C@H](O)[C@H]1O)[C@H](O)CO`, the Potency entry in experiment [1], in experiment [2], in [3], in [4], in experiment [5] and in [20] was “inactive” throughout. Moreover, the Potency result in [18] and in [19] was “inactive” in each case. In experiment [6], the fluorescence, relative to Rose Bengal is 0.507% [at 18.6 µM]. Also, the fluorescence, % of fluorescein control in [7] is 0.0584% [at 18.6 µM]; in experiment [16] it was -0.112% [at 18.6 µM]. Moreover, the fluorescence, % of triamterene in experiment [8] was 0.228% [at 18.6 µM]. Also, the fluorescence, % of fluorescent control was 0.434% [at 18.6 µM] in experiment [9], -0.0747% [at 18.6 µM] in [11], -0.292% [at 18.6 µM] in experiment [13] and 0.0744% [at 18.6 µM] in experiment [17]. Further, in [12], the activity change is -0.0154% [at 18.6 µM, active compounds read high]. Besides, the fluorescence, % of Rose Bengal in [14] is 0.117% [at 18.6 µM].
Take `Nc1nc2c(ncn2COCCO)c(=O)[nH]1`: the Potency entry in experiment [1], in experiment [2], in [3], in experiment [4], in experiment [5] and in experiment [20] was “inactive” in each case. Further, the Potency entry in experiment [18] and in [19] was “inactive” in each case. For the same compound, the fluorescence, relative to Rose Bengal in experiment [6] was 2e-05% [at 18.6 µM]. Also, the results for the fluorescence, % of fluorescein control in experiment [7] and in [16] were 0.0011% [at 18.6 µM] and -0.0997% [at 18.6 µM], respectively. For the same compound, in experiment [8], the fluorescence, % of triamterene is -0.0369% [at 18.6 µM]. Moreover, the fluorescence, % of fluorescent control is -0.073% [at 18.6 µM] in [9], 0.0219% [at 18.6 µM] in [11], 0.0201% [at 18.6 µM] in experiment [13] and 0.176% [at 18.6 µM] in [17]. The fluorescence, % of fluorescein in experiment [10] was 0.029% [at 18.6 µM]. Besides, the activity change in experiment [12] is -0.0229% [at 18.6 µM, active compounds read high]. In addition, the fluorescence, % of Rose Bengal in experiment [14] is -0.264% [at 18.6 µM].
For `FC(F)(F)c1cccc(Cl)c1`, the Potency result in experiment [1], in experiment [2], in experiment [3], in experiment [4], in experiment [5] and in experiment [6] was “inactive” each time. The Potency result in [7], in [8], in [9], in experiment [10], in experiment [11] and in experiment [12] was “inactive” throughout. For the same compound, the Potency result in experiment [13], in experiment [14], in experiment [15], in [16], in experiment [17] and in [18] was “inactive” throughout. For the same compound, the Potency result in experiment [19] is “inactive”.
As for `CCN(CCN)c1cccc(C)c1`, the Potency result in experiment [1], in experiment [2], in experiment [3], in experiment [4], in experiment [5] and in experiment [6] was “inactive” each time. Moreover, the Potency entry in [7], in experiment [8], in experiment [9], in [10], in experiment [11] and in experiment [12] was “inactive” throughout. Further, the Potency entry in [13], in [14], in [15], in experiment [16] and in experiment [17] was “inactive” each time.
